Test results as given in PubChem BioAssay (Tox21).
The source made the active and inactive calls. Unless noted, the call rests on the fitted dose curve; in most records, active means well fitted curve in the direction sought with a large enough effect in the repeat runs; inconclusive means weak or mixed curves; inactive means no such curve, though single readings can be large; an effect the other way counts as inactive or inconclusive.

Columns and labels:
[1] = qHTS assay to identify small molecule antagonists of the thyroid receptor (TR) signaling pathway - cell viability counter screen (AID 743064); further: nearly all actives have a fitted effect of over 50% in size; further: potency means the concentration at half of the fitted maximal effect
Outline: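 GH3.TRE-Luc rat pituitary cells dosed after 4 hr plating, co-stimulated with T3 at 1 nM final, incubated 23.5 h at 37 C. Viability measured in the same wells by CellTiter-Fluor fluorescence after 30 min further at 37 C.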

[2] = qHTS assay to identify small molecule antagonists of the thyroid receptor (TR) signaling pathway (AID 743065); further: nearly all actives have a fitted effect of over 55% in size; further: potency means the concentration at half of the fitted maximal effect
Outline: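 GH3.TRE-Luc rat pituitary cells carrying two TR response elements driving luciferase were plated for 4 h, given compound plus 1 nM T3 (final), and incubated 23.5 h at 37 C. ONE-Glo luminescence measured reporter inhibition; CellTiter-Fluor fluorescence tracked cytotoxicity.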

[3] = system: thyroid hormone receptor (rat, GH3 cells); test: qHTS assay to identify small molecule agonists of the thyroid receptor (TR) signaling pathway (AID 743066; calls by dose curve)
[4] = molecular target: Estrogen receptor (Homo sapiens) (UniProt P03372); test: qHTS assay to identify small molecule antagonists of the estrogen receptor alpha (ER-alpha) signaling pathway (AID 743069; active means well fitted curve in the direction sought with a large enough effect in the signal ratio in the repeat runs, not every such curve was filed as active; inconclusive means weak or mixed curves, or effect the other way; inactive means no such curve, though single readings can be large or run the other way; the % refers to the signal ratio; further: potency means the concentration at half of the fitted maximal effect)
Outline: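 Screening used a UAS-driven beta-lactamase reporter integrated into HEK293 cells expressing ER-alpha, stimulated with 17beta-estradiol alongside test compounds over 18 hr at 37C; signal came from LiveBLAzer B/G FRET fluorescence.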

[5] = molecular target: Estrogen receptor (Homo sapiens) (UniProt P03372); test: qHTS assay to identify small molecule agonists of the estrogen receptor alpha (ER-alpha) signaling pathway (AID 743075; calls by dose curve; further: potency means the concentration at half of the fitted maximal effect)
[6] = molecular target: Estrogen receptor (Homo sapiens) (UniProt P03372); test: qHTS assay to identify small molecule agonists of the estrogen receptor alpha (ER-alpha) signaling pathway using the BG1 cell line (AID 743079); details: BG1Luc4E2 cells, ERE-luciferase agonist, 22 h; activation: at 70.3 µM (top of the series); further: nearly all actives have a fitted effect of over 20% in size; further: potency means the concentration at half of the fitted maximal effect
[7] = qHTS assay to identify aromatase inhibitors - cell viability counter screen (AID 743084);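 further: cells stimulated with testosterone during compound exposure; nearly all actives have a fitted effect of over 55% in size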; further: potency means the concentration at half of the fitted maximal effect
[8] = molecular target: Aryl hydrocarbon receptor (Homo sapiens) (UniProt P35869); test: qHTS assay to identify small molecule that activate the aryl hydrocarbon receptor (AhR) signaling pathway (AID 743085); further: nearly all actives have a fitted effect of over 15% in size; further: potency means the concentration at half of the fitted maximal effect;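 on activation: HG2L7.5c1 human HepG2 liver cells with stably integrated DRE-driven firefly reporter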
Outline: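 HepG2 cells stably carrying a 20-DRE firefly luciferase reporter (HG2L7.5c1) treated with compound for 24 hr at 37C. Luciferase read by ONE-Glo luminescence, with CellTiter-Fluor viability read first.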

[9] = qHTS assay to identify small molecule that activate the aryl hydrocarbon receptor (AhR) signaling pathway - cell viability counter screen (AID 743086); further: nearly all actives have a fitted effect of over 45% in size; further: potency means the concentration at half of the fitted maximal effect
Outline: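 HepG2-AhR-luc (HG2L7.5c1) cells, 4000/well, were preincubated 5 h at 37C, exposed to compound in qHTS format for 24 hr at 37C, then given CellTiter-Fluor for 30 min; viability was read as fluorescence in the reporter wells.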

[10] = molecular target: Peroxisome proliferator-activated receptor gamma (Homo sapiens) (UniProt P37231); test: qHTS assay to identify small molecule agonists of the peroxisome proliferator-activated receptor gamma (PPARg) signaling pathway (AID 743094; active means well fitted activation curve with a large enough effect in the signal ratio in the repeat runs, not every such curve was filed as active; inconclusive means weak or mixed curves, or effect the other way; inactive means no such curve, though single readings can be large or run the other way; the % refers to the signal ratio)
Outline: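 Agonist activity was taken from a beta-lactamase reporter (FRET substrate, 1 h at room temperature) in HEK293H cells carrying a PPARg UAS-bla construct. Compounds in DMSO were incubated 17 h at 37C after a 5 h cell pre-incubation.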

[11] = qHTS assay to identify small molecule antagonists of the peroxisome proliferator-activated receptor gamma (PPARg) signaling pathway - cell viability counter screen (AID 743194); details: Potency: co-treated with 50 nM rosiglitazone unless noted; further: nearly all actives have a fitted effect of over 55% in size
Outline: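 PPARg-UAS-bla HEK293H cells were plated, rested 5 h at 37 C, then treated with compounds plus rosiglitazone (50 nM final) for 17 h at 37 C; viability was then read by CellTiter-Glo luminescence after 30 min at room temperature.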

[12] = qHTS assay for small molecule agonists of the antioxidant response element (ARE) signaling pathway - cell viability counter screen (AID 743203; calls by dose curve; further: nearly all actives have a fitted effect of over 55% in size)
Outline: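 Viability counter screen: CellTiter-Glo luminescence, read after 30 min at room temperature, in ARE-bla HepG2 wells. Compound exposure lasted 16 h at 37C/5% CO2, following a 5 h pre-incubation of the cells after plating.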

[13] = qHTS assay for small molecule activators of the heat shock response signaling pathway - cell viability counter screen (AID 743209); further: nearly all actives have a fitted effect of over 50% in size; further: potency means the concentration at half of the fitted maximal effect
Outline: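 Cytotoxicity counter screen run in the same wells as the heat-shock bla reporter assay: HeLa HSE-bla cells, 5 h compound exposure at 37 C, viability read by CellTiter-Glo luminescence.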

[14] = qHTS assay for small molecule activators of the heat shock response signaling pathway (AID 743210; active means well fitted activation curve with a large enough effect in the signal ratio in the repeat runs, with a control signal flat, not every such curve was filed as active; inconclusive means weak or mixed curves; the % refers to the signal ratio;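 further: HeLa cells with beta-lactamase reporter driven by heat shock elements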)
Outline: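 Activation of heat shock element-controlled beta-lactamase expression is measured in HeLa cells by LiveBLAzer FRET fluorescence, with compound exposure lasting 5 h at 37 C and substrate loading 2.5 h at room temperature.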

[15] = qHTS assay to identify small molecule antagonists of the estrogen receptor alpha (ER-alpha) signaling pathway - cell viability counter screen (AID 743074; calls by dose curve; further: nearly all actives have a fitted effect of over 45% in size)
[16] = qHTS assay to identify small molecule antagonists of the estrogen receptor alpha (ER-alpha) signaling pathway using the BG1 cell line (AID 743080; calls by dose curve;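 further: BG1 cells stimulated with 17beta-estradiol alongside compound; nearly all actives have a fitted effect of over 25% in size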; further: potency means the concentration at half of the fitted maximal effect)
Outline: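 Readout is ONE-Glo luminescence, taken 30 min at room temperature after reagent addition, preceded by a CellTiter-Fluor viability read; BG1-Luc-4E2 cells had received compound and 17beta-estradiol for 21.5 h at 37 C.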

Aromatase (Homo sapiens) = Aromatase (Homo sapiens) (UniProt P11511); test: qHTS assay to identify aromatase inhibitors (AID 743083); further: nearly all actives have a fitted effect of over 55% in size; further: potency means the concentration at half of the fitted maximal effect
[17] = qHTS assay for small molecule agonists of the antioxidant response element (ARE) signaling pathway (AID 743202; active means well fitted activation curve with a large enough effect in the signal ratio in the repeat runs, not every such curve was filed as active; inconclusive means weak or mixed curves, or effect the other way; inactive means no such curve, though single readings can be large or run the other way; the % refers to the signal ratio)
Outline: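 Steps: seed ARE-bla HepG2 cells (2,000/well); incubate 5 h at 37 C; add compounds by pin tool; incubate 16 h at 37 C; add FRET substrate; read fluorescence after 2 h at RT.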

[18] = qHTS assay to identify small molecule antagonists of the estrogen receptor alpha (ER-alpha) signaling pathway using the BG1 cell line - cell viability counter screen (AID 743081);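 further: compound given together with 17beta-estradiol as the ER stimulus; nearly all actives have a fitted effect of over 45% in size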; further: potency means the concentration at half of the fitted maximal effect
[19] = molecular target: Peroxisome proliferator-activated receptor gamma (Homo sapiens) (UniProt P37231); test: qHTS assay to identify small molecule antagonists of the peroxisome proliferator-activated receptor gamma (PPARg) signaling pathway (AID 743191; calls by dose curve; further: nearly all actives have a fitted effect of over 30% in size)
Outline: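 GeneBLAzer PPARg UAS-bla HEK293H cells carrying a UAS-driven beta-lactamase reporter were plated at 3000 cells/well, preincubated 5 h at 37C, then given compound for 17 h at 37C; LiveBLAzer B/G FRET substrate was read after 1 h at room temperature.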

Measured: Potency

Chain of Aryl hydrocarbon receptor (Homo sapiens) (P35869 whole entry, looked up): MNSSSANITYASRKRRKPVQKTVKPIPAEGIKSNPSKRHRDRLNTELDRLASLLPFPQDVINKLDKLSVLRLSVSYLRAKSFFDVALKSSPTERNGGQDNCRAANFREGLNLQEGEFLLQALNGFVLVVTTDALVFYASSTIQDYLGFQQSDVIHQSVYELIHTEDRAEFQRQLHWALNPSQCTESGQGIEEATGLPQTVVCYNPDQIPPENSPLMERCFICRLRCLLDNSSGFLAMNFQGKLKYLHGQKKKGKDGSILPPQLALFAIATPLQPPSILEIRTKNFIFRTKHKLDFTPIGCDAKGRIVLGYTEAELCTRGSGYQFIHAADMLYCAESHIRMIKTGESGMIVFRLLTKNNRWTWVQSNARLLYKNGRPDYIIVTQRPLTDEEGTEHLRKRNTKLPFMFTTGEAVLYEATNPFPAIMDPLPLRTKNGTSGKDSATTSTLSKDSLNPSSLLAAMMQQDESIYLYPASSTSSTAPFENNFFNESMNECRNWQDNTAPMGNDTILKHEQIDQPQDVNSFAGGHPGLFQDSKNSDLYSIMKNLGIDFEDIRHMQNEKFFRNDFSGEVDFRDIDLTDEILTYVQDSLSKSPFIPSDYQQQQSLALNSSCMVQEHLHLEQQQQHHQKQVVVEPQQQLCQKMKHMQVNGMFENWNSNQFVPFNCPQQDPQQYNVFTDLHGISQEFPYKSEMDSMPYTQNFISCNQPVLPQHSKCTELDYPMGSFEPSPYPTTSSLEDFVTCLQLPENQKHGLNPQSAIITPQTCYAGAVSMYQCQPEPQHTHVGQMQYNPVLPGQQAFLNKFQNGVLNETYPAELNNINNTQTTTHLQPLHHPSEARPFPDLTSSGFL
Chain of Estrogen receptor (Homo sapiens) (P03372 whole entry, looked up): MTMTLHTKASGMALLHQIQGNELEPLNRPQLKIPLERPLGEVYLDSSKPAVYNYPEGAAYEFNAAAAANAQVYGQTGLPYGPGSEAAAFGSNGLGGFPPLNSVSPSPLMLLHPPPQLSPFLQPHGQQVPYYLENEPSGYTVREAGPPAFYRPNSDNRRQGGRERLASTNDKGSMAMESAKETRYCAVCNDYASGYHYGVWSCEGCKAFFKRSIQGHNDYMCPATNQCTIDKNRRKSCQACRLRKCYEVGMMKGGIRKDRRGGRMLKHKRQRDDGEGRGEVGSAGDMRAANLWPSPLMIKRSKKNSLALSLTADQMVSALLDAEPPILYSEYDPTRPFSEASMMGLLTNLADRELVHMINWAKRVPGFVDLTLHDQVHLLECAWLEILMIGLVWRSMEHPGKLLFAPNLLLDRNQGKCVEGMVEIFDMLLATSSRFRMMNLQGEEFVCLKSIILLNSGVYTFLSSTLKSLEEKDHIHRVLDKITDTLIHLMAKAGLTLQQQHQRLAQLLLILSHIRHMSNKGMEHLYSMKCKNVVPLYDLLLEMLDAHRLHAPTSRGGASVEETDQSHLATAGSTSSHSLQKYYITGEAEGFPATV
Chain of Peroxisome proliferator-activated receptor gamma (Homo sapiens) (P37231 whole entry, looked up): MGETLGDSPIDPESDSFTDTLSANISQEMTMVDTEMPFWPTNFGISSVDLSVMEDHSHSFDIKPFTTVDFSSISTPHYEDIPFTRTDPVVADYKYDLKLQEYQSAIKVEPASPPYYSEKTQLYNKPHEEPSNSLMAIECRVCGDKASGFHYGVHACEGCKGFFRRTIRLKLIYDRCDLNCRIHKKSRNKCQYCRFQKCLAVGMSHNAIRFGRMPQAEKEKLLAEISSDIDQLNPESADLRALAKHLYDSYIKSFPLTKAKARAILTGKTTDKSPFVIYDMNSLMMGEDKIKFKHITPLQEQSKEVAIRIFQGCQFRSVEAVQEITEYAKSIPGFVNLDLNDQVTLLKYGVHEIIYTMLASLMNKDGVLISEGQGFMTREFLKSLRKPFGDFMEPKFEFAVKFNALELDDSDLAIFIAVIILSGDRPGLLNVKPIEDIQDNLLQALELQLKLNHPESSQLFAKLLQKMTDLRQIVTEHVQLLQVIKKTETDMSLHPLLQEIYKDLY
Chain of Aromatase (Homo sapiens) (P11511 whole entry, looked up): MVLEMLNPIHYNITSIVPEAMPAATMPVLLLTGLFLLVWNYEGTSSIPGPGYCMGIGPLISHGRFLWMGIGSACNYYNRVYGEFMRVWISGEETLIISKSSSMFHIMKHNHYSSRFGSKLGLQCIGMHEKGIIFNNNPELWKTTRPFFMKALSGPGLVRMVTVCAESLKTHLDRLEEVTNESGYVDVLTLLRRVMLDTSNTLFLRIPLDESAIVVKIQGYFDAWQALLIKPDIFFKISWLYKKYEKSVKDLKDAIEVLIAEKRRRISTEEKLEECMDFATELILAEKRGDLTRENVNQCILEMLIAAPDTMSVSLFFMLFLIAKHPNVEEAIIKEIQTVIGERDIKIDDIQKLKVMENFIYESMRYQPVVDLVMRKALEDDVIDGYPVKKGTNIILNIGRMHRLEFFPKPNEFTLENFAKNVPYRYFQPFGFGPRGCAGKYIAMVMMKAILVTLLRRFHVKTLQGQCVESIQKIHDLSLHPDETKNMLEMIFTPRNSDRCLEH

CN(C)c1ccc(N)cc1
active: [1] 59.6 µM | [2] 47.4 µM | [4] 60.2 µM [inconclusive] | [6] 7.51 µM | [7] 66.9 µM | [8] 18.9 µM | [9] 66.9 µM
inactive: [3] | [5] | [10] | [11] | [12] | [13] | [14]

NC1CCC(CC2CCC(N)CC2)CC1 (centres undefined)
not listed: [4] | [7] | [18] | [19]
inactive: all other assays above

CNC(=O)Oc1cc(C)cc(C(C)C)c1
not listed: [4] | [10] | [17] | [19]
inactive: all other assays above

COc1nc(C)nc(NC(=O)NS(=O)(=O)c2ccccc2Cl)n1
not listed: [5] | [6] | [10]
inactive: all other assays above

N#CCCl
active: [6] 28.4 µM
not listed: [5] | [9] | [17]
inactive: all other assays above

Cc1nn(-c2cc(NS(C)(=O)=O)c(Cl)cc2Cl)c(=O)n1C(F)F
not listed: [4] | [5] | [6] | [16] | [17] | [19]
inactive: all other assays above

CN(C)CCc1c[nH]c2ccccc12
inactive: [1] | [2] | [3] | [15] | [18] | [7] | [8] | [9] | [17] | [12]

Nc1ccc(N=Nc2ccccc2)cc1
inactive: [2] | [3] | [5] | Aromatase (Homo sapiens) | [12] | [13]
active: [1] 56.1 µM | [6] 14.1 µM | [18] 43.3 µM | [7] 24.3 µM | [8] 26.5 µM

O=Cc1ccccc1
inactive: [1] | [2] | [3] | [15] | [18] | [9] | [11] | [17] | [12] | [13] | [14]

O=C(NC(=O)c1c(F)cccc1F)Nc1ccc(Oc2ccc(C(F)(F)F)cc2Cl)cc1F
active: [1] 43.3 µM | [2] 38.6 µM
inactive: [3] | [15] | [18] | [7] | [9] | [11] | [12] | [13]

Nc1cc(Cl)ccc1Cl
inactive: [1] | [2] | [3] | [15] | [18] | [9] | [11] | [17] | [12] | [13] | [14]

O=C(Nc1ccc(F)cc1F)c1cccnc1Oc1cccc(C(F)(F)F)c1
inactive: [1] | [2] | [3] | [15] | [18] | Aromatase (Homo sapiens) | [7] | [9] | [12] | [13]

N#Cc1c[nH]cc1-c1cccc2c1OC(F)(F)O2
active: [1] 27.3 µM | [2] 12.2 µM | [4] 13.8 µM [inhibitor] | [5] 17.4 µM [inconclusive] | [16] 48.6 µM | Aromatase (Homo sapiens) 27.3 µM
not listed: [3] | [8] | [11] | [19]
inactive: all other assays above

CNN
not listed: [4] | [5] | [6] | [9] | [10] | [16]
inactive: all other assays above

Oc1cc(Cl)c(Cl)c(Cl)c1Cl
active: [1] 29.9 µM | [2] 15 µM | [13] 13.5 µM
inactive: [3] | [5] | [18] | [9]
